Assay [1] has as its target ATP-dependent 6-phosphofructokinase (Trypanosoma brucei brucei) (UniProt O15648). In words: qHTS Assay to Find Inhibitors of T. brucei phosphofructokinase: hit validation (AID 492961). Also: potency is read from the fitted curve at half-maximal effect. In outline:
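Luminescence from ADP-Glo reports ADP generated as T. brucei PFK (1.25 nM) phosphorylates 0.5 mM fructose-6-phosphate using 0.1 mM ATP. Reactions ran 45 min at room temperature, pH 8.0.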

For assay [2], the target named is D(1A) dopamine receptor (Homo sapiens) (UniProt P21728). Nature of the assay: HTS Assay for Allosteric Agonists of the Human D1 Dopamine Receptor: Primary Screen for Potentiators (AID 488982). Also: potency is read from the fitted curve at half-maximal effect. Put shortly: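 Tetracycline-induced HEK293 Trex D1 cells with forced coupling to calcium, loaded with no-wash calcium dye; kinetic fluorescence read 180 s after compound addition for agonism, then a further 180 s after an EC20 dopamine challenge for potentiation.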

Assay [3] is described as follows: Validation screen for small molecules that induce genotoxicity in human embryonic kidney (HEK293T) cells expressing luciferase-tagged ELG1 (AID 493106). Put shortly: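 In this validation screen, increased ELG1-luciferase signal flags compounds causing genetic stress. HEK293T reporter cells are treated 16 hr (37 °C, 5% CO2), developed with ONE-Glo for 30 min at room temperature, and imaged on a CCD-based reader.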

For assay [4], the target named is ATPase family AAA domain-containing protein 5 (Homo sapiens) (UniProt Q96QE3). In words: Validation screen for small molecules that inhibit ELG1-dependent DNA repair in human embryonic kidney (HEK293T) cells expressing luciferase-tagged ELG1 (AID 493107). Also: nearly all actives have a fitted effect of over 70% in size. Also: potency is read from the fitted curve at half-maximal effect. In outline:
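Compounds reducing 5-fluorouridine-driven ELG1-luciferase signal in HEK293T cells were scored; exposure lasted 16 hr at 37 °C with luminescence detected via ONE-Glo.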

In assay [5] the target is Thyrotropin-releasing hormone receptor (Homo sapiens) (UniProt P34981). In words: qHTS for Small Molecule Agonists and Allosteric Enhancers of Human TRH Receptor: Validation Screen for Agonists (AID 493127;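 active = calcium activation more than 3 SD above the typical response in the agonist read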;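 also: intracellular calcium rise by fluo-8 fluorescence before TRH EC20 addition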). Particulars: TRH receptor agonist cell assay; at 2 µM; stronger effect = higher value. Put shortly: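 Kinetic fluorescence assay of agonist-induced calcium release: overnight-plated TRHR cells, room-temperature fluo-8 loading, baseline then compound addition with per-second reads.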
A general note: Quantitative high-throughput screening tests each substance at several concentrations.

Assay [6] in a line: qHTS for Inhibitors of Cell Surface uPA Generation: Validation Assay (AID 493164).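 Also: RAW 264.7 macrophage cells exposed to compound for 18 h.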 Put shortly: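 Compounds are titrated over seven points (2.45 nM–38.3 uM final) onto pre-plated RAW 264.7 cells and incubated for 18 h. Retained intracellular ATP, measured with ATP-Lite, indicates blocked lethal factor entry.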
The target in assay [7] is D(1A) dopamine receptor (Homo sapiens) (UniProt P21728). In words: HTS Assay for Allosteric Agonists of the Human D1 Dopamine Receptor: Primary Screen for Antagonists (AID 488983).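 Also: calcium flux response to an EC80 dopamine challenge measured with no-wash dye; nearly all actives have a fitted effect of over 65% in size.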 Also: potency is read from the fitted curve at half-maximal effect. In outline: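 In this primary screen, compounds are applied to calcium-dye-loaded HEK293 T-REx cells with force-coupled D1 expression induced overnight at 30 C. An EC80 of dopamine follows the 180 s compound phase, and calcium is monitored for a further 180 s.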

Assay [8] is described as follows: Nrf2 qHTS screen for inhibitors: Validation (AID 493153; active = well fitted inhibition curve with a large enough effect in the main read-out, with a control signal flat, not every such curve was filed as active). The settings on record: Potency: luciferase luminescence; viability change: measured here: cytotoxicity max response. Put shortly:
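In this counterscreened reporter format, each well gives two signals: CellTiter-Fluor fluorescence for cytotoxicity and ARE-luciferase luminescence for Nrf2 function. A549 ARE_Fluc cells in 5% FBS OPTI-MEM were exposed to compound titrations for 18-24 h.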

Assay [9] concerns the target Tyrosyl-DNA phosphodiesterase 1 (Homo sapiens) (UniProt Q9NUW8). Nature of the assay: Confirmation Assay for Inhibitors of Tyrosyl-DNA Phosphodiesterase (TDP1) (AID 489007). Also: potency is read from the fitted curve at half-maximal effect; nearly all actives have a fitted effect of over 40% in size. The settings on record: recombinant human TDP1 enzymatic activity, dose-response. In outline: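 Loss of AlphaScreen signal reports Tdp1 cleavage of a dual-labelled DNA substrate. Conditions: 1 nM E. coli-derived enzyme, 15 nM substrate, 15 min compound preincubation, 5 min reaction, 10 min bead incubation, all at room temperature.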

Each structure is given as a SMILES string. Records with an inconclusive call do not appear. A call without a number means that no potency is given here. Activity calls are given as the source filed them. Unless noted, calls follow the shape of the dose curve; as a rule, active = well fitted curve in the direction sought with a large enough effect; inconclusive = small, poorly fitted or top-dose-only effect, or another doubt; inactive = no such curve, though single readings can be large; an effect the other way counts as inactive or inconclusive.

Chain of D(1A) dopamine receptor (Homo sapiens) (P21728 whole entry, looked up): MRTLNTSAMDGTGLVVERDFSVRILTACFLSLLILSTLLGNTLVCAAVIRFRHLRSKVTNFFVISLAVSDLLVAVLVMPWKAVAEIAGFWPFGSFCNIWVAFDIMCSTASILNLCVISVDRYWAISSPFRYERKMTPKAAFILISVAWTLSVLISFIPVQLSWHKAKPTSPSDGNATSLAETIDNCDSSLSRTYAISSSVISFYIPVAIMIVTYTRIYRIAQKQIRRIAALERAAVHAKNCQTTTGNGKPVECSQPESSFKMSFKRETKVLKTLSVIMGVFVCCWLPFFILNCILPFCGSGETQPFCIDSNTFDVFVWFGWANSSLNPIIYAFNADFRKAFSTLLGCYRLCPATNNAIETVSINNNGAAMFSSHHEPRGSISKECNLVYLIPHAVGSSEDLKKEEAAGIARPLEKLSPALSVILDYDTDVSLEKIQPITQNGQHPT
Chain of ATP-dependent 6-phosphofructokinase (Trypanosoma brucei brucei) (O15648 whole entry, looked up): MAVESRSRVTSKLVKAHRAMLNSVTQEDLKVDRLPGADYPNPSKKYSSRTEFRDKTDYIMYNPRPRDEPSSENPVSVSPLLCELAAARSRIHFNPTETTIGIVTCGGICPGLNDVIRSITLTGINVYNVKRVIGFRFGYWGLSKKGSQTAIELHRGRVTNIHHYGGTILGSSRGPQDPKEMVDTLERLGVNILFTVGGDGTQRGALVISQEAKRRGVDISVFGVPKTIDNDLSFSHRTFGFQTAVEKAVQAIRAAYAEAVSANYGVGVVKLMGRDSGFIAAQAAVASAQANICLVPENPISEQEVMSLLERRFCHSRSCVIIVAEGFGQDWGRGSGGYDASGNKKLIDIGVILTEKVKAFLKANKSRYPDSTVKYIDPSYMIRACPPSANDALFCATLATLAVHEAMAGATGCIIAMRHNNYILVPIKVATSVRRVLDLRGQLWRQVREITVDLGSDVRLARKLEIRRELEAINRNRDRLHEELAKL
Chain of ATPase family AAA domain-containing protein 5 (Homo sapiens) (Q96QE3 whole entry, looked up, the tested form may be a part): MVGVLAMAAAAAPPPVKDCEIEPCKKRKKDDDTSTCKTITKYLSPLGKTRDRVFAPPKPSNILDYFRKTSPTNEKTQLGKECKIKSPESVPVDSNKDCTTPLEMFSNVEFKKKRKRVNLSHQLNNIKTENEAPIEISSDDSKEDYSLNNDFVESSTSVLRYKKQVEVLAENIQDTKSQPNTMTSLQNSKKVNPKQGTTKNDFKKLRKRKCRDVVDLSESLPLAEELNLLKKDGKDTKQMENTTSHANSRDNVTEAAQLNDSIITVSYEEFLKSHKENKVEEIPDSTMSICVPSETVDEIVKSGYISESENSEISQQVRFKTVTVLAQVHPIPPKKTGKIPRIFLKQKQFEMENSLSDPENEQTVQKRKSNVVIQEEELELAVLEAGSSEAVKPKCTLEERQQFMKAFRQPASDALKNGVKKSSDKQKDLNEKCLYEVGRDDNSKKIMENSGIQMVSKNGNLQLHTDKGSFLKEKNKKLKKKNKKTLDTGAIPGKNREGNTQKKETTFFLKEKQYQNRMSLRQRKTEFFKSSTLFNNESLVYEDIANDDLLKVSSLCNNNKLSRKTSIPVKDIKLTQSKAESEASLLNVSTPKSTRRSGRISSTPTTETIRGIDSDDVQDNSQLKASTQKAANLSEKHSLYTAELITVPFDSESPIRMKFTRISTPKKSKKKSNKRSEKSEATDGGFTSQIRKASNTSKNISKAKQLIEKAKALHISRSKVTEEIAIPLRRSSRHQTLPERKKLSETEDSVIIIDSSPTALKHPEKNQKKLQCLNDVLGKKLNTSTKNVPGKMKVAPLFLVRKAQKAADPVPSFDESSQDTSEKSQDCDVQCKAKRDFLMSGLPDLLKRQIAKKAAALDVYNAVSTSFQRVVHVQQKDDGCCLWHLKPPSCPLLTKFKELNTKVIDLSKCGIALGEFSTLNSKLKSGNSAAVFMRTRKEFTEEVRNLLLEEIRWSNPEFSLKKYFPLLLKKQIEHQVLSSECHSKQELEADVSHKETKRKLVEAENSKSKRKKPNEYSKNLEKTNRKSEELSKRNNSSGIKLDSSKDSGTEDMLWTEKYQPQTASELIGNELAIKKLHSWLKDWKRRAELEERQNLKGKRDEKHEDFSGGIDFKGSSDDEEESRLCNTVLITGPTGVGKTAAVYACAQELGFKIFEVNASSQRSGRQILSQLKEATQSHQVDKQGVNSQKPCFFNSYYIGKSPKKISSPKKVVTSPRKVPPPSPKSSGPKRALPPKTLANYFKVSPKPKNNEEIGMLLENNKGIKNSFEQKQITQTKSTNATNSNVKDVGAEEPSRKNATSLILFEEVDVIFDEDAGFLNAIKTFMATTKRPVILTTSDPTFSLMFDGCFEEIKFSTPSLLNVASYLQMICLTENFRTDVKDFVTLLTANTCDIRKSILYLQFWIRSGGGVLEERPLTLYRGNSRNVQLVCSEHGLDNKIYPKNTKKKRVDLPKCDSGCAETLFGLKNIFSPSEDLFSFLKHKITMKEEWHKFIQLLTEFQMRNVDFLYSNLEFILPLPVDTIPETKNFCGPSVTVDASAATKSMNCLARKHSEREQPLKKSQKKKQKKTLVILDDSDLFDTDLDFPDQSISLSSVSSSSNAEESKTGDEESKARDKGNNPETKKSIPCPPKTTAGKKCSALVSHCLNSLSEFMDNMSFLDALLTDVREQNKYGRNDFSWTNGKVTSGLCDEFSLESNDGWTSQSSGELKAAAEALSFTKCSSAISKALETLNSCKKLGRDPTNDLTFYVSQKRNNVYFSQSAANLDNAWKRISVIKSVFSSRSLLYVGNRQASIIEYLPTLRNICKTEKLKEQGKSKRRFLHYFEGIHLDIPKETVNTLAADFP
Chain of Thyrotropin-releasing hormone receptor (Homo sapiens) (P34981 whole entry, looked up): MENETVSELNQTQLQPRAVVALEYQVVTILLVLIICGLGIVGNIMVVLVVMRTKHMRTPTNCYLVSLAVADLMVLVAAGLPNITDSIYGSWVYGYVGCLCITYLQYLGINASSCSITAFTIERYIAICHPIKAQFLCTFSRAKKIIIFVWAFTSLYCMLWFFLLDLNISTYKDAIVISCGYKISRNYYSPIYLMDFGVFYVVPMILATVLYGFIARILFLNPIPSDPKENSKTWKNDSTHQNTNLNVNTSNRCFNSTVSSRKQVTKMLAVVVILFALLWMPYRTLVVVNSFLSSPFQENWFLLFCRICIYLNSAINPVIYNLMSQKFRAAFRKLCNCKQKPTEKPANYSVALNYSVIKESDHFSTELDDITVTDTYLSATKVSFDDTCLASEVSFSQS
Chain of Tyrosyl-DNA phosphodiesterase 1 (Homo sapiens) (Q9NUW8 whole entry, looked up): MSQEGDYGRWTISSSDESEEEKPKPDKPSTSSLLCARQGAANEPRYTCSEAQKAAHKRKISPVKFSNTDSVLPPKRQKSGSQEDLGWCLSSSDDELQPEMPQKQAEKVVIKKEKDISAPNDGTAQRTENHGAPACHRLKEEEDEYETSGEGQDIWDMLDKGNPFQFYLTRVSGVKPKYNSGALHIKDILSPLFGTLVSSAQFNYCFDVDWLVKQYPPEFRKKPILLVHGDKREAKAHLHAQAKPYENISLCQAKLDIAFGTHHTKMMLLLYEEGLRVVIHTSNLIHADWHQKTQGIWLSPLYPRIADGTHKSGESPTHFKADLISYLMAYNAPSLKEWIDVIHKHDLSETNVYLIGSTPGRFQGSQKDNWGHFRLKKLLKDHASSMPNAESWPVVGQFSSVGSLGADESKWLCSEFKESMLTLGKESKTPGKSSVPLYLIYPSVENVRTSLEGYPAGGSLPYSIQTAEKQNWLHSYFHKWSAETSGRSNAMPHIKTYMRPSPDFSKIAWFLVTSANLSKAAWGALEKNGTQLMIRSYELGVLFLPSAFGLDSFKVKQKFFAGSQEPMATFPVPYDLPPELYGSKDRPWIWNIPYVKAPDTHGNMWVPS

As to `C=CCN=C=S`, the Potency result in [1] is “inactive”.
The same measure, in the same setting: the same measure for `FC(F)OC(F)(F)C(F)Cl` (stereo unspecified): “inactive”; for `OC(c1ccccc1)(c1ccccc1)C1CN2CCC1CC2` (stereo unspecified): “inactive”.
On to `Ic1ccccc1CNC1C2CCN(CC2)C1C(c1ccccc1)c1ccccc1` (stereo unspecified), for which the Potency in assay [2] was 4.11 µM (active); in [4], 16.4 µM (active). Also, the Potency result in [3] is “inactive”. In addition, the activation in [5] was 2.31% (inactive). The outcome in assay [6] was inactive.
Take `F/C(COc1ccc2c(c1)[nH]c1ccccc12)=C1/CN2CCC1CC2`: the Potency result in assay [1] is “inactive”.
Still for that read-out and setting: the result for `CCC1(c2ccccc2)C(=O)NC(=O)N(C)C1=O` (stereo unspecified) reads “inactive”.
For `CN1[C@@H]2CC[C@H]1CC(OC1c3ccccc3CCc3ccccc31)C2` (stereo partly specified), in [1], the Potency entry was “inactive”.
Same read-out and setting: the same measure for `O=C1CCCCC1CN1CCCCC1` (stereo unspecified): “inactive”.
As to `CC(C)[C@@]1(NC(=O)[C@@H]2C[C@@H]3c4cccc5[nH]cc(c45)C[C@H]3N(C)C2)O[C@@]2(O)[C@@H]3CCCN3C(=O)[C@H](Cc3ccccc3)N2C1=O`, the Potency entry in assay [2], in assay [3] and in [8] was “inactive” throughout. The Potency in assay [7] was 5.62 µM (active). In assay [8], this molecule displayed a viability change of 10.7%. In addition, the call in [6] was inactive.
For `Cn1sc(Cl)cc1=O`, in [1], the Potency result was “inactive”.
Same read-out and setting: the same measure for `CCOC(=O)c1ccccc1C(=O)OCC`: “inactive”; for `C[N+]1(C)CCCCC1COC(=O)C(O)(c1ccccc1)c1ccccc1` (stereo unspecified): “inactive”; for `CC(C)(C)c1cc(O)ccc1O`: “inactive”.
On the same count and under the same terms, the same measure for `NCC(O)c1cccc(O)c1` (stereo unspecified): “inactive”.
Consider `CCCN(CCC)CCc1c[nH]c2ccc(C(N)=O)cc12`, for which the Potency entry in assay [7], in [3], in assay [4] and in assay [8] was “inactive” each time. For the same molecule, in [5], the activation is 0% (inactive). This molecule also registered a viability change in assay [8] of 1.24%. Besides, in [6], the molecule was called inactive.
For the molecule `Clc1ccc(C2(Cn3cncn3)OCCO2)c(Cl)c1`, the Potency result in [1] was “inactive”.
Still for that read-out and setting: the same measure for `O=S(=O)(O)c1cc(O)ccc1O`: “inactive”.
Still for that read-out and setting: the result for `CC(N)Cc1ccc(O)cc1` (stereo unspecified) reads “inactive”.
As to `O=[N+]([O-])/C=C/c1ccc2c(c1)OCO2`, the Potency result in assay [2] and in [3] was “inactive” throughout. In assay [4], the Potency is 20.6 µM (active). In addition, in assay [6], the result was inactive.
Take `CCCN1CCc2cccc3c2[C@H]1Cc1ccc(O)c(O)c1-3`: the Potency entry in [2], in assay [3] and in [4] was “inactive” throughout. Also, the result in [6] was inactive.
Consider `C=CCN1CCc2cccc3c2[C@H]1Cc1ccc(O)c(O)c1-3`, for which the Potency result in assay [2], in assay [3] and in assay [8] was “inactive” each time. Also, the Potency in assay [7] was 0.398 µM (active). Also, the viability change in assay [8] stood at 1.3%. For the same molecule, the outcome in assay [6] was inactive.
As to `[O]=[Cd]`, the Potency entry in [1] was “inactive”.
For `CC(=O)OCC1=C(C(=O)O)N2C(=O)[C@@H](NC(=O)CCC[C@@H](N)C(=O)O)[C@H]2SC1`, the Potency entry in assay [7], in assay [3] and in [8] was “inactive” each time. Moreover, the viability change in assay [8] was found to be 1.57%. Besides, the molecule was classed as inactive in assay [6].
Turning to `CCCC(=O)OC(C(Cl)(Cl)Cl)P(=O)(OC)OC` (stereo unspecified), the Potency result in assay [1] was “inactive”.
`[O]=[Cr](=[O])([OH])[O][Cr](=[O])(=[O])[OH]`: the Potency in assay [9] was 4.47 µM (active).
Turning to `C[CH2][Hg][S]c1ccccc1C(=O)O`, the Potency in assay [1] is 14.1 µM (active).
On the same count and under the same terms, the same measure for `C/C(=C\c1csc(C)n1)[C@@H]1C[C@@H]2O[C@]2(C)CCC[C@H](C)[C@H](O)[C@@H](C)C(=O)C(C)(C)[C@@H](O)CC(=O)O1`: “inactive”; for `ClC=C(Cl)Cl`: “inactive”.
Regarding `OCc1cnc[nH]1`, the Potency result in assay [7], in [3] and in assay [4] was “inactive” each time. Besides, the activation in assay [5] is 1% (inactive). Also, the molecule was called inactive in assay [6].
In the case of `COC([CH2][Hg])CNC(=O)c1ccccc1OCC(=O)O` (stereo unspecified), the Potency in [1] is 7.08 µM (active).
`c1ccc2c(N3CCNCC3)cccc2c1`: the Potency entry in assay [2], in [3], in assay [4] and in [8] was “inactive” in each case. The activation in assay [5] was 1.75% (inactive). Also, the viability change in assay [8] amounted to 3.18%. In addition, the outcome in assay [6] was inactive.
For the molecule `CC(=O)OO`, in assay [1], the Potency entry was “inactive”.
Same read-out and setting: the result for `O=c1[nH]cc(N(CCCl)CCCl)c(=O)[nH]1` reads “inactive”.
Same read-out and setting: the result for `C[C@@H](Cc1ccccc1)NCCC(c1ccccc1)c1ccccc1` reads “inactive”.
In the case of `N#CN`, the Potency entry in assay [1] was “inactive”.
On the same count and under the same terms, the result for `CCC1(C)CC(=O)NC(=O)C1` reads “inactive”.

These data come from PubChem BioAssay (NCATS).
